Results published in PubChem BioAssay (Tox21).
Where “and” joins values, the source holds several entries; their conditions need not be identical. Equal values may be shown once. Results filed as inconclusive are left out. Unmarked numbers belong to inactive results. Calls follow the shape of the dose curve; as a rule, active = well fitted activation curve with a large enough effect in the repeat runs; inconclusive = weak or mixed curves; inactive = no such curve, though single readings can be large or run the other way. Positions of bridges follow the written chain, without caps; N, C: chain ends. Non-standard residues stand in square brackets, D forms with d. Residues, ends and D or L forms follow the SMILES beside them. *: point of attachment. X1 = CC[C@@H](C)[C@@H](N)C1=N[C@H](C(=O)*)CS1; d(aIle) = CC[C@H](C)[C@@H](N)C(=O)O; dOrn = NCCC[C@@H](N)C(=O)O

Molecular target: Nuclear receptor subfamily 1 group I member 2 (Rattus norvegicus) (UniProt Q9R1A7)
Test: Rat pregnane X receptor (rPXR) activation by small molecules, qHTS assay (AID 1346983); also: nearly all actives have a fitted effect of over 20% in size
Details: rPXR luciferase reporter cells, One-Glo luminescence, 24 h; max activation: active compounds read high
In short: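 Luminescent readout (One-Glo luciferase, 30 min room temperature) followed 24 hr compound treatment at 37 C of rPXR cells plated 2,000 per well and preincubated 5hr; qHTS format with compounds delivered in DMSO.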
% is scaled to controls: 0 for no effect and ±100 for the full control effect.

Chain of Nuclear receptor subfamily 1 group I member 2 (Rattus norvegicus) (Q9R1A7 whole entry, looked up): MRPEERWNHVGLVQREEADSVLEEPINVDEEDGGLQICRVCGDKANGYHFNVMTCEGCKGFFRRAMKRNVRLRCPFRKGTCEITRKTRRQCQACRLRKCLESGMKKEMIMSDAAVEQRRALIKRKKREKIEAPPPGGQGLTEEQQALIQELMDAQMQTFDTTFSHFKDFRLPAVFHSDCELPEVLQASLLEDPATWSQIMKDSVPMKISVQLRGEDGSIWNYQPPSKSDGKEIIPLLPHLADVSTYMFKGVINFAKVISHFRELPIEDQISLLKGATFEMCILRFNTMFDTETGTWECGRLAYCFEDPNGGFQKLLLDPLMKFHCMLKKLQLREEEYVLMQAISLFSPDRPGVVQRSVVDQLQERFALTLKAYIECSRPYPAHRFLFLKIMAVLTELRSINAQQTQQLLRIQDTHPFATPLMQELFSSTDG

SMILES | max activation
O=C1c2ccccc2CN2C(=O)c3ccccc3CN12 | -1.83%
CC[C@@H](C)[C@H](N)C(=O)O | -3.95%
Cc1cc(CC(C)CC(C)(C)C)n(O)c(=O)c1 (stereo not given) (tested in a mixture with another compound) | -3.3%
NCCO/C=C/[C@H](N)C(=O)O | -1.97%
Cc1cc(=O)c(C(=O)N[C@@H](C(=O)N[C@@H]2C(=O)N3C(C(=O)O)=C(CSc4nnnn4C)CS[C@H]23)c2ccc(O)cc2)c[nH]1 | -0.22%
CC(=O)Oc1cc(C(F)(F)F)ccc1C(=O)O | 2.94%
C=C1[C@@H]2CC[C@@H](C2)C1(C)C | -3.65%
CCCOC(=O)c1ccccc1O | -4.53%
Cc1cc(C(=O)NCCc2ccc(S(=O)(=O)NC(=O)NN3CCCCCC3)cc2)no1 | -0.977%
CC[C@@H](C)[C@@H](N)C1=N[C@H](C(=O)N[C@@H](CC(C)C)C(=O)N[C@@H](CCC(=O)O)C(=O)N[C@@H](C(=O)N[C@@H]2CCCCNC(=O)[C@@H](CC(N)=O)NC(=O)[C@@H](CC(=O)O)NC(=O)[C@@H](Cc3cnc[nH]3)NC(=O)[C@@H](Cc3ccccc3)NC(=O)[C@@H]([C@H](C)CC)NC(=O)[C@@H](CCCN)NC2=O)[C@@H](C)CC)CS1 (X1-LE[d(aIle)][dK][dOrn][dI][dF][dH][dD][dN]; lactam 4-C) | -0.877%
NCC(O)CC(=O)O (stereo not given) | -2.62%
CC[N+](CC)(CC)CCC(O)(c1ccccc1)C1CCCCC1 (stereo not given) | -2.27%
CC/C=C\C/C=C\C/C=C\C/C=C\C/C=C\C/C=C\CCC(=O)O | -7.03%
CN1C(C(=O)Nc2ccccn2)C(=O)c2sc(Cl)cc2S1(=O)=O (stereo not given) | -4.75%
OCC1(CO)COC(C(Cl)(Cl)Cl)OC1 | -2.81%
O=C(O)[C@@H]1C[C@H](CP(=O)(O)O)CCN1 | -5.85%
O=C(O)COc1ccccc1/C=N/NC(=O)c1ccncc1 | -3.2%
CN(C)CCC(O)(c1ccccc1)c1ccccc1Cl (stereo not given) | 2.06%
O=C(O)/C=C/C(O)c1ccc(Cl)cc1 (stereo not given) | -1.46%
O=P(O)(O)C(O)(Cn1ccnc1)P(=O)(O)O | -1.82%

SMILES | max activation
Cc1c(N)nc([C@H](CC(N)=O)NC[C@H](N)C(N)=O)nc1C(=O)N[C@H](C(=O)N[C@H](C)[C@@H](O)[C@H](C)C(=O)N[C@H](C(=O)NCCc1nc(-c2nc(C(=O)NCCCCN=C(N)N)cs2)cs1)[C@@H](C)O)[C@@H](O[C@@H]1O[C@@H](CO)[C@@H](O)[C@H](O)[C@@H]1O[C@H]1O[C@H](CO)[C@@H](O)[C@H](OC(N)=O)[C@@H]1O)c1cnc[nH]1 | -0.9%
CC(C)=CCC/C(C)=C/CC/C(C)=C/CC/C=C(\C)CC/C=C(\C)CCC=C(C)C | -2.04%
CCOc1cc(CC(=O)N[C@@H](CC(C)C)c2ccccc2N2CCCCC2)ccc1C(=O)O | -4.89%
CCC(O)c1ccccc1 (stereo not given) | -2.74%
c1ccc(-n2cnnn2)cc1 | -5.33%
CCCC(CCC)C(=O)OC1C[C@H]2CC[C@@H](C1)[N+]2(C)C (stereo not given in full) | -0.777%
Cc1c(O)c(=O)ccn1C | -3.64%
Nc1nc(/C(=C/CC(=O)O)C(=O)N[C@@H]2C(=O)N3C(C(=O)O)=CCS[C@H]23)cs1 | -1.46%
C[C@]12O[C@H](C[C@]1(O)CO)n1c3ccccc3c3c4c(c5c6ccccc6n2c5c31)CNC4=O | -24.6%
CO[C@H]1C[C@@H]2CC[C@@H](C)[C@@](O)(O2)C(=O)C(=O)N2CCCC[C@H]2C(=O)O[C@H]([C@H](C)C[C@@H]2CC[C@@H](O)[C@H](OC)C2)CC(=O)[C@H](C)C=C(C)[C@@H](O)[C@@H](OC)C(=O)[C@H](C)C[C@H](C)/C=C/C=CC=C1C | -10.6% and -9.93%
CO[C@H](C(=O)[C@@H](O)[C@@H](C)O)C1Cc2cc3cc(O[C@H]4C[C@@H](O[C@H]5C[C@@H](O)[C@H](O)[C@@H](C)O5)[C@@H](O)[C@@H](C)O4)c(C)c(O)c3c(O)c2C(=O)[C@H]1O[C@H]1C[C@@H](O[C@H]2C[C@@H](O[C@H]3C[C@](C)(O)[C@H](O)[C@@H](C)O3)[C@H](O)[C@@H](C)O2)[C@H](O)[C@@H](C)O1 (stereo not given in full) | -17.7%
CC(C)[C@H](NC(=O)[C@H](CC(=O)O)NC(=O)[C@H](CCCCN)NC(=O)[C@@H](N)CCCN=C(N)N)C(=O)N[C@@H](Cc1ccc(O)cc1)C(=O)O (H-RKDVY-OH) | -1.21%
CC(C)NCC1CCc2cc(CO)c([N+](=O)[O-])cc2N1 (stereo not given) | -0.344%
O=C1CC[C@@H](C(=O)N[C@H]2C[C@@H]2c2ccccc2)N1 | -3.97%
O=C(CCCN1CCN2CCCC2C1)c1ccc(F)cc1 (stereo not given) | 1.23%
CCc1ncnc2cc(OC)c(OC)cc12 | -3.13%
CC(C)(Oc1ccc(C2CCCc3ccccc32)cc1)C(=O)O (stereo not given) | -3.77%
CN[C@H](CC(C)C)C(=O)N[C@H]1C(=O)N[C@@H](CC(N)=O)C(=O)N[C@H]2C(=O)N[C@H]3C(=O)N[C@H](C(=O)N[C@@H](C(=O)O)c4cc(O)cc(O)c4-c4cc3ccc4O)[C@H](O)c3ccc(c(Cl)c3)Oc3cc2cc(c3O[C@@H]2O[C@H](CO)[C@@H](O)[C@H](O)[C@H]2O[C@H]2C[C@](C)(N)C(O)[C@H](C)O2)Oc2ccc(cc2Cl)[C@H]1O (stereo not given in full) | -3.51%
O=C(O)c1ccc(NC2OC[C@@H](O)[C@H](O)[C@H]2O)cc1 (stereo not given in full) | 10.7%
C=CC1=C(C(=O)O)N2C(=O)[C@@H](NC(=O)/C(=N/OCC(=O)O)c3csc(N)n3)[C@H]2SC1 (stereo in doubt) | -1.86%
